Data on 31 molecules can be found in the supplement of paper PMC8699584.

Values joined by “and” are separate entries in the source; they are usually repeats but may differ in a detail not shown here. Equal entries are not always repeated. Structures can show the parent of a compound that is named as a salt. ± gives the standard deviation of the averaged measurements.

One experiment relates to Molm13. Briefly: cell viability relative to DMSO control (bortezomib = 0%); higher = less growth inhibition. As to conditions: 10 nM; 72 h. In short, it runs like this:
(§1)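 Using 384-well plates, a set of 679 approved and investigational compounds was tested once at 10 nM against acute myeloid leukemia cells (1000 cells per well in 50 µL) over 72 h, with the whole screen done in duplicate. Viability readout relied on CellTiter-Glo luminescence measured on an EnVision reader. For each plate, linear regression mapped values between positive-control-treated cells at 0% and DMSO-treated cells at 100%.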

For another experiment, the system named is Mv4-11. The description is as above. As to conditions: 10 nM; 72 h. Put shortly: as §1

With `CNC(=O)c1ccccc1Nc1cc(Nc2ccc(N3CCOCC3)cc2OC)ncc1C(F)(F)F`, the cell viability (as a rule, a read-out of living cells in per cent, often relative to untreated cells) came out at 105 ± 16% in the experiment with Molm13 and 109 ± 25% with Mv4-11.
The matching figures for `CCc1cc2c(cc1N1CCC(N3CCOCC3)CC1)C(C)(C)c1[nH]c3cc(C#N)ccc3c1C2=O` [Alectinib]: 102 ± 7.8% and 100 ± 2.9%.
Turning to `N#C/C(=C\c1ccc(O)c(O)c1)C(=O)Nc1ccccc1`, the figures for the cell viability in the experiment with Molm13 and in the experiment on Mv4-11 were 106 ± 6.4% and 115 ± 17%, respectively.
On to `O=C(c1cccc(Cl)c1F)N1CCN(Cc2cccc(Nc3nccs3)n2)CC1`, for which the cell viability was 95.9 ± 11% in the experiment on Molm13 and 115 ± 9.6% in the experiment on Mv4-11.
`CCN1CCN(Cc2ccc(Nc3ncc(F)c(-c4cc(F)c5nc(C)n(C(C)C)c5c4)n3)nc2)CC1`: the cell viability in the experiment with Molm13 is 105% and 98.2%; with Mv4-11, 102% and 112%.
Take `CN1CCN(Cc2ccc(-c3cnc4[nH]cc(-c5ccc6[nH]ccc6c5)c4c3)cc2)CC1`: the cell viability came out at 109 ± 33% in the experiment on Molm13 and 121 ± 31% with Mv4-11.
As for `COc1ncc(-c2ccc3nccc(-c4ccnnc4)c3c2)cc1NS(=O)(=O)c1ccc(F)cc1F`, the cell viability in the experiment with Molm13 stood at 61.5 ± 19%; in the experiment on Mv4-11, 76.1 ± 1.9%.
Taken in the same sequence, the figures for `C#Cc1cccc(Nc2ncnc3cc4c(cc23)OCCOCCOCCO4)c1` [Icotinib Hydrochloride] were 100 ± 4.9% and 105 ± 9.2%.
For `O=C(O)c1cc(NCc2cc(O)ccc2O)ccc1O` [Lavendustin C], the values for the cell viability with Molm13 and in the experiment with Mv4-11 were 111 ± 13% and 104 ± 1.9%, respectively.
Consider `O=c1oc2c(O)c(O)cc3c(=O)oc4c(O)c(O)cc1c4c23` [Ellagic acid], for which the values for the cell viability with Molm13 and in the experiment with Mv4-11 were 92.5 ± 28% and 99.5 ± 11%, respectively.
Take `FC(F)(F)c1ccc(/C=C/c2nc(COc3ccc(CCCCn4ccnn4)cc3)co2)cc1` [Mubritinib (TAK 165)]: the values for the cell viability with Molm13 and in the experiment with Mv4-11 were 107 ± 9% and 104 ± 7.6%, respectively.
`COc1cc2nccc(Oc3ccc(NC(=O)C4(C(=O)Nc5ccc(F)cc5)CC4)cc3)c2cc1OC`: the cell viability was 29.6 ± 16% with Molm13 and 44.5 ± 3.8% in the experiment with Mv4-11.
As to `C=CC(=O)Nc1cccc(Nc2nc(Nc3ccc(Oc4ccnc(C(=O)NC)c4)cc3)ncc2F)c1`, the cell viability is 114 ± 24% with Molm13 and 108 ± 9.3% in the experiment with Mv4-11.
The matching figures for `FC(F)(F)c1ccc(CNc2ccc(Cc3c[nH]c4ncccc34)cn2)cc1`: 76.9 ± 16% and 110 ± 3.2%.
Take `O=C(O)c1cc(O)c2c(c1)[C@@H]([C@H]1c3cc(C(=O)O)cc(O)c3C(=O)c3c(O[C@@H]4O[C@H](CO)[C@@H](O)[C@H](O)[C@H]4O)cccc31)c1cccc(O[C@@H]3O[C@H](CO)[C@@H](O)[C@H](O)[C@H]3O)c1C2=O` [Sennoside B]: the cell viability in the experiment on Molm13 came out at 101 ± 12%; with Mv4-11, 91.4 ± 16%.
As for `Nc1nccc(-c2c(-c3ccc(F)cc3)ncn2C2CCCCC2)n1`, the cell viability with Molm13 came to 96.6 ± 18%; with Mv4-11, 114.4 ± 0.84%.
On to `COc1cc2ncnc(Nc3cccc(Cl)c3F)c2cc1OC(=O)N1CCN(C)C[C@H]1C`, for which the cell viability is 110 ± 8.6% in the experiment with Molm13 and 99.9 ± 8.6% with Mv4-11.
For `COc1cc2ncn(-c3cc(OCc4ccccc4S(C)(=O)=O)c(C#N)s3)c2cc1OC`, the cell viability with Molm13 was determined as 83.4 ± 8.5%; in the experiment on Mv4-11 it was 104 ± 5.9%.
As to `C[C@@H]1CN(C(=O)c2ccc(NC(=O)c3cc(O[C@H](C)c4c(Cl)ccc(F)c4Cl)c(N)nn3)cc2)C[C@H](C)N1` [Ensartinib], the cell viability in the experiment with Molm13 is 127 ± 20%; with Mv4-11, 118 ± 12%.
Taken in the same sequence, the figures for `O=C(NCc1cccc(O)c1)Nc1nc(-c2ccncc2)cs1` were 88.6 ± 11% and 121 ± 9%.
In the case of `O=C1NC(=O)C(c2c[nH]c3ccccc23)=C1c1c[nH]c2ccccc12` [Bisindolylmaleimide IV], the cell viability in the experiment with Molm13 was 105 ± 5.2%; in the experiment with Mv4-11, 100 ± 2.6%.
`Nc1ncnc2c1c(-c1cccc(OCc3ccccc3)c1)cn2C1CC(CN2CCCC2)C1` (configuration not stated): the cell viability with Molm13 came out at 103 ± 13%; in the experiment with Mv4-11, 96.5 ± 2.5%.
Take `O=c1cc(-c2ccccc2)oc2c(O)c(O)ccc12` [7,8-Dihydroxyflavone]: the figures for the cell viability in the experiment on Molm13 and in the experiment on Mv4-11 were 108 ± 16% and 104 ± 4%, respectively.
For the molecule `CC1(C)CNc2cc(NC(=O)c3cccnc3NCc3ccncc3)ccc21` [Motesanib Diphosphate (AMG-706)], the figures for the cell viability in the experiment on Molm13 and with Mv4-11 were 89.2 ± 9.9% and 106 ± 12%, respectively.
Taken in the same sequence, the figures for `Nc1cc(C(F)(F)F)c(-c2nc(N3CCOCC3)nc(N3CCOCC3)n2)cn1` were 94.3 ± 30% and 109 ± 5.2%.
Turning to `C=CC(=O)Nc1cc2c(Nc3ccc(F)c(Cl)c3)ncnc2cc1OCCCN1CCOCC1` [Canertinib dihydrochloride], the cell viability in the experiment on Molm13 turned out to be 101 ± 3.2%; in the experiment on Mv4-11 it was 111 ± 6.1%.
On to `Cc1cc(Nc2ncnc3ccc(NC4=NC(C)(C)CO4)cc23)ccc1Oc1ccn2ncnc2c1` [Irbinitinib(ARRY-380; ONT-380)], for which the cell viability with Molm13 stood at 103 ± 17%; in the experiment on Mv4-11 it was 112 ± 8.3%.
As for `N#C/C(=C\c1ccc(O)c(O)c1)C(=O)NCc1ccccc1` [AG-490 (Tyrphostin B42)], the cell viability with Molm13 is 103 ± 5.9%; with Mv4-11, 105 ± 1.8%.
In the case of `O=C(NOCC1CC1)c1cc(Br)c(F)c(F)c1Nc1ccc(I)cc1Cl`, the cell viability with Molm13 was 110 ± 11%; in the experiment with Mv4-11, 113 ± 2.4%.
In the case of `CN(C)CCCn1cc(C2=C(c3c[nH]c4ccccc34)C(=O)NC2=O)c2ccccc21` [Bisindolylmaleimide I], the cell viability was 94.6 ± 15% in the experiment with Molm13 and 67.1 ± 44% in the experiment with Mv4-11.
On to `CC(C)(C)c1nc2c3cc[nH]c(=O)c3c3cc(F)ccc3c2[nH]1` [Pyridone 6], for which the values for the cell viability in the experiment with Molm13 and with Mv4-11 were 99.5 ± 18% and 106 ± 7%, respectively.
